# Test results reported in PubChem BioAssay.
# The list shows a part of the results. Calls of active or inactive are those of the source.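 How the source made its calls, unless noted: active means GFP response above 150% of the DMSO level; inconclusive means fewer than 70 events counted for a yeast strain; inactive means the rest.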
# Experiments:
# [1] = hit retest on RPL19A-GFP reporter strain – cell-based, S. cerevisiae, flow cytometry, cherry picks, mother/daughter gates, confirmation (AID 2270;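 active means GFP response below 50% of the DMSO control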); conditions: 3 h, at 10 µM, stronger effect = lower value, 100 = same GFP as DMSO wells
# [2] = yeast TOR pathway reporter LAP4-GFP change – cell-based, cherry picks, flow cytometry, mother/daughter gates, confirmation (AID 2271;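 active means GFP response above 150% of the DMSO control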;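 further: ratio of sample to DMSO plate mean so 100% equals DMSO level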); conditions: S. cerevisiae LAP4-GFP strain, 3 h, at 10 µM, stronger effect = higher value, 100 means same as DMSO control
# [3] = TOR pathway reporter MEP2-GFP, retest of hits – S. cerevisiae, flow cytometry GFP, cherry picks, confirmation (AID 2272;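 active means GFP response above 150% of the DMSO control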;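 further: ratio of well signal to plate DMSO mean so 100% equals DMSO level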); conditions: S. cerevisiae MEP2-GFP strain, 3 h, at 10 µM, stronger effect = higher value
# [4] = yeast AGP1-GFP fluorescence change, single-dose – cell-based, flow cytometry, S. cerevisiae, cherry picks, confirmation (AID 2273);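 further: median GFP channel fluorescence over the whole cell population gate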; conditions: S. cerevisiae AGP1-GFP strain, 3 h, at 10 µM
# [5] = TOR pathway CIT2 reporter hit retest – S. cerevisiae, GFP fusion, cherry picks, mother/daughter gates, confirmation (AID 2274); conditions: S. cerevisiae CIT2-GFP strain, flow cytometry, 3 h, at 10 µM, stronger effect = higher value
# [6] = reduced mouse 2C T cell binding to pMHC/ICAM-1 vesicles – MLPCN validation set, flow cytometry, LFA-1/ICAM-1 modulator project, pilot screen (AID 2523;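 active means response below a set limit, under 55% cells CD8-positive and vesicle-bound, and CD8 cells' 90th-percentile brightness under 279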;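 on vesicle binding response: mean PE anti-B7-1 fluorescence of CD8+ cells relative to row control; 100% = QL9-loaded vesicles with DMSO vehicle in the same plate row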); conditions: 2C mouse CD8+ T cells, at 7 µM, stronger effect = lower value; double positive events: measured here: CD8+/vesicle+ event percentage
# [7] = target: Integrin beta-1 (Homo sapiens) + Integrin alpha-4 (Homo sapiens) (UniProt P13612+P05556); assay: alpha4beta1 integrin LIBS antibody binding reduction – U937 cells, HUTS-21 mAb, flow cytometry, validation set, VLA-4 allosteric modulator project, pilot screen (AID 2674;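 active means inhibition above 50%, about 3 SD of the validation set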;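 further: antibody binding induced by the VLA-4 ligand LDV present at three times its Kd; 0% = LDV ligand with antibody and no compound and 100% = antibody without LDV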); conditions: HUTS-21 LIBS mAb binding, at 6.7 µM, stronger effect = higher value, binding induced by LDV ligand
# Sequence of Integrin beta-1 (Homo sapiens) + Integrin alpha-4 (Homo sapiens) (P05556 whole entry, looked up): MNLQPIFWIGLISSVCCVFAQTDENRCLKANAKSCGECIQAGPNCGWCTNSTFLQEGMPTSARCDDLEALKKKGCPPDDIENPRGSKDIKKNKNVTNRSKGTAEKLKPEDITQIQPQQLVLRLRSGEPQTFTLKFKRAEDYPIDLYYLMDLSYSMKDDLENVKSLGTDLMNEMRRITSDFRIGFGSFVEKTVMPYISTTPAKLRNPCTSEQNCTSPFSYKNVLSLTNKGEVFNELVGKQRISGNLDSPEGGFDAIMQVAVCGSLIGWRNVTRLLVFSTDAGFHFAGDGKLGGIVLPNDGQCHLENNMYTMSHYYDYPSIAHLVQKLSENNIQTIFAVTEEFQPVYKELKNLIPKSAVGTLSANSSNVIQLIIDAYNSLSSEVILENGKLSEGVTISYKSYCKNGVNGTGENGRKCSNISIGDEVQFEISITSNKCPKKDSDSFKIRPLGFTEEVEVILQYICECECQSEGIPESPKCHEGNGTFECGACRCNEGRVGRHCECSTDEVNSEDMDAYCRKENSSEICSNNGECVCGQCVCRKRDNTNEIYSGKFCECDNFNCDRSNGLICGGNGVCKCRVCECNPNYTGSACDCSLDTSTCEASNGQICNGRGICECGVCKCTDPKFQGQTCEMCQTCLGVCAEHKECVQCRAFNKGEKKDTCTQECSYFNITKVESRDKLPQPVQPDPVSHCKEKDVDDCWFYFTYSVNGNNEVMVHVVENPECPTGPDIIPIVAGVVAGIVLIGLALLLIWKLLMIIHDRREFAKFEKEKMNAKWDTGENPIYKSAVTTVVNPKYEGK
# Sequence of Integrin beta-1 (Homo sapiens) + Integrin alpha-4 (Homo sapiens) (P13612 whole entry, looked up): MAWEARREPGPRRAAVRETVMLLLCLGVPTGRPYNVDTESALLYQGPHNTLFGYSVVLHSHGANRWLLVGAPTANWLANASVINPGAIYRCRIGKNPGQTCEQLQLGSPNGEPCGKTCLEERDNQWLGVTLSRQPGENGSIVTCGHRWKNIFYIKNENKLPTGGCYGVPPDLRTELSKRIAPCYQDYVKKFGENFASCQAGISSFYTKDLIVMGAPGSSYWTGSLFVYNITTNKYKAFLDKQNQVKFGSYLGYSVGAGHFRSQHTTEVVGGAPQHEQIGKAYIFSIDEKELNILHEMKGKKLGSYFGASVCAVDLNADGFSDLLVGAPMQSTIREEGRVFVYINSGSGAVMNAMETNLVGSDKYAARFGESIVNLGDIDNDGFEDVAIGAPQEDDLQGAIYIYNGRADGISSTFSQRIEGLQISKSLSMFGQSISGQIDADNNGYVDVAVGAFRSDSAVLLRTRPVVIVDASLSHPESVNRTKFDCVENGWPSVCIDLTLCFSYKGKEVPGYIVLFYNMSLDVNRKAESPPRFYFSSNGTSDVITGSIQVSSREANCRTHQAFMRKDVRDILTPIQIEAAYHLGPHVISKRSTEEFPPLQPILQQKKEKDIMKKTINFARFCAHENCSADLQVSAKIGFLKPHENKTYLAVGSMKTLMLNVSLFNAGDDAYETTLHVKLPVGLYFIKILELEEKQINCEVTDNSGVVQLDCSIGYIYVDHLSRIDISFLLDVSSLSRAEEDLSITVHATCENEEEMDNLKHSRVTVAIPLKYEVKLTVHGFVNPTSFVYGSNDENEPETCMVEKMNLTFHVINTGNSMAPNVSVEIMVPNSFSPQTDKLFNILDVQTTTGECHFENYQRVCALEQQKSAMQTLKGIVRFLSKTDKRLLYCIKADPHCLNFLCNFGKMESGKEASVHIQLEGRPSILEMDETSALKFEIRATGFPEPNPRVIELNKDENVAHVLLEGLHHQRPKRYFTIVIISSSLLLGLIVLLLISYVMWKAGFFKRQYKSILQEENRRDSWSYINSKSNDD
# [8] = calorie-restriction mimetic ROS inhibitors, yeast – validation compound set, pilot screen (AID 2706;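 active means superoxide response below 65% of plate, a cut near 3 SD across the whole screen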;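 further: yeast exposed to compound for one week at 30 degrees C before staining; 100% = mean of all compound wells on the same plate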); conditions: S. cerevisiae aging, superoxide DHE fluorescence; at 10 µM, stronger effect = lower value
# [9] = target: Beta-adrenergic receptor kinase 1 (Homo sapiens) (UniProt P25098); assay: GRK2 binders displacing RNA aptamer, biochemical, validation, human GRK2, bead flow cytometry (AID 488806;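 active means aptamer binding inhibition above 30%, about 3 SD of noise from non-fluorescent compounds; inactive means inhibition at or below 30%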); conditions: bead-bound GRK2, FAM-aptamer displacement, at 10 µM, stronger effect = higher value
# Sequence of Beta-adrenergic receptor kinase 1 (Homo sapiens) (P25098 whole entry, looked up): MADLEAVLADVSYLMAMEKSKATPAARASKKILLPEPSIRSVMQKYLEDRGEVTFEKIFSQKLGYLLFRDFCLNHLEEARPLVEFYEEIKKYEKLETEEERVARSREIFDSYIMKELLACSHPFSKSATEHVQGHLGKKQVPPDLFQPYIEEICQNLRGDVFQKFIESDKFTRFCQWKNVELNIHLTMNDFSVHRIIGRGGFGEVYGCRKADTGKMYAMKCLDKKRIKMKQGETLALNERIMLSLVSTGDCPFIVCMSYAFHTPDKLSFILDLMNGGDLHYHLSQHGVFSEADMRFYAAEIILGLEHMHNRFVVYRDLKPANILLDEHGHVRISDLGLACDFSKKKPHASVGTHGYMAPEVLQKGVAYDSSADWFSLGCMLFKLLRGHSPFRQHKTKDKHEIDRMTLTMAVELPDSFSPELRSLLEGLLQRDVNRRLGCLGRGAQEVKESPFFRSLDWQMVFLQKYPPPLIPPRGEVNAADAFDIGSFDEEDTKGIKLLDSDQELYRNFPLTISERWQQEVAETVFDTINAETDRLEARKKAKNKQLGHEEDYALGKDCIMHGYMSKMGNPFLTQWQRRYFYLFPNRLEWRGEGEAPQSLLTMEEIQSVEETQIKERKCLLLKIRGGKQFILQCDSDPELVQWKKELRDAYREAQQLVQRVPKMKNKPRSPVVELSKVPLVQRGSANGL
# [10] = target: AP-2 complex subunit beta (Homo sapiens) (UniProt P63010); assay: beta-arrestin/AP2 interaction blockers – biochemical, validation set, GST-AP2 beads, flow cytometry, pilot screen (AID 504541;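 active means inhibition above 54%, about 3 SD of non-fluorescent compounds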;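 further: AP2 carries R879A mutation and is captured from E. coli lysate; bead-bound FITC arrestin peptide fluorescence measuring arrestin peptide binding to AP2; 0% = DMSO wells and 100% = excess unlabeled arrestin peptide control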); conditions: FITC arrestin peptide, at 10 µM, stronger effect = higher value, AP2 beta2 appendage fragment, R879A mutant
# Sequence of AP-2 complex subunit beta (Homo sapiens) (P63010 whole entry, looked up, the tested form may be a part, one chain of several): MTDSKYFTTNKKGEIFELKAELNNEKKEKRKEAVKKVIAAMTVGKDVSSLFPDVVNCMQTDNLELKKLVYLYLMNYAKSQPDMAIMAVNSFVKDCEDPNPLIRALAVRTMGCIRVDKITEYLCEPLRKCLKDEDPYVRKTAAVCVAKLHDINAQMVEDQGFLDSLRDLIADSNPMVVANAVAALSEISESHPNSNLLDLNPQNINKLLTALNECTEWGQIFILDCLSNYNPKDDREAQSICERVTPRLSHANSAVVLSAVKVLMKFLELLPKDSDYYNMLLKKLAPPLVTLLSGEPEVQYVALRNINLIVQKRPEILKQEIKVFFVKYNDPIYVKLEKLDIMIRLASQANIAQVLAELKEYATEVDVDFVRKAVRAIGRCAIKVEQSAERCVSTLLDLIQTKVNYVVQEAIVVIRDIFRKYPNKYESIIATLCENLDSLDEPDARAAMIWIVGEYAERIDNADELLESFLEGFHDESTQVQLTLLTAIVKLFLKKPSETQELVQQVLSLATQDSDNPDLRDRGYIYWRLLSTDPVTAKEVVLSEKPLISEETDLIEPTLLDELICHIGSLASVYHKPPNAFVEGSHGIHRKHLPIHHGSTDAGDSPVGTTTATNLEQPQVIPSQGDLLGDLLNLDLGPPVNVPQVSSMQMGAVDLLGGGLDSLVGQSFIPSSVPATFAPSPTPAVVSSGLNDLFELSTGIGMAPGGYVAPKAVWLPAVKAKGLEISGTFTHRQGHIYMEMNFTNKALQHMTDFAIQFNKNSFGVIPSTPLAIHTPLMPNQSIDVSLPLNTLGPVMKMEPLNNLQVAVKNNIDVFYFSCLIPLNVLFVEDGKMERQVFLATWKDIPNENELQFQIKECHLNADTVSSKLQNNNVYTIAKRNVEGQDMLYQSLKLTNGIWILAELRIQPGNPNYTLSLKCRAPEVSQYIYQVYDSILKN
# [11] = cytosolic pH regulators acting via V-ATPase – S. cerevisiae, pHLuorin, HTS validation (AID 504600; in the data active means response above about 15%;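 further: plate controls were DMSO for no effect and reference compound for full effect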); conditions: V-ATPase proton transport, at 10 µM, stronger effect = higher value
# [12] = tested on: anti-desmoglein-3 scFv antibody binding to human DSG3; assay: blockers of pathogenic pemphigus antibody–desmoglein-3 binding – biochemical, validation compound set, bead-based, flow cytometry, pilot screen (AID 588368;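 active means binding below the plate cutoff, the plate median minus 3 SD, with a reading above zero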;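 further: signal is the median channel fluorescence of bead-bound GFP antibody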); conditions: Protein G beads, DSG3-Fc, scFv-GFP binding, at 10 µM, stronger effect = lower value
# [13] = Nile Red efflux blockade in pump-expressing yeast – validation compound set, multiplex, phenotypic, pilot screen (AID 588506;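 active means efflux inhibition above 0.42, the validation set average plus 4 SD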;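 further: Nile Red retained in cells so higher fluorescence means more efflux inhibition; 0 = negative control wells and 1 = enniatin B 25 µM full block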); conditions: S. cerevisiae pump-expressing triplex, Nile Red efflux flow cytometry; at 10 µM; stronger effect = higher value; the pumps come from Candida albicans
# [14] = target: ATP-binding cassette sub-family B member 6 (Homo sapiens) (UniProt Q9NP58); assay: blockers of ABCB6-driven porphyrin uptake – K562-ABCB6 cells, flow cytometry, validation set, pilot screen (AID 588550;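 active means inhibition above the screen-wide mean plus 3 SD, about 51%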;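 further: 0% = DMSO wells and 100% = benzethonium chloride 70 µM positive control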); conditions: K562-ABCB6 porphyrin accumulation, 1 h, at 10 µM, stronger effect = higher value
# Sequence of ATP-binding cassette sub-family B member 6 (Homo sapiens) (Q9NP58 whole entry, looked up): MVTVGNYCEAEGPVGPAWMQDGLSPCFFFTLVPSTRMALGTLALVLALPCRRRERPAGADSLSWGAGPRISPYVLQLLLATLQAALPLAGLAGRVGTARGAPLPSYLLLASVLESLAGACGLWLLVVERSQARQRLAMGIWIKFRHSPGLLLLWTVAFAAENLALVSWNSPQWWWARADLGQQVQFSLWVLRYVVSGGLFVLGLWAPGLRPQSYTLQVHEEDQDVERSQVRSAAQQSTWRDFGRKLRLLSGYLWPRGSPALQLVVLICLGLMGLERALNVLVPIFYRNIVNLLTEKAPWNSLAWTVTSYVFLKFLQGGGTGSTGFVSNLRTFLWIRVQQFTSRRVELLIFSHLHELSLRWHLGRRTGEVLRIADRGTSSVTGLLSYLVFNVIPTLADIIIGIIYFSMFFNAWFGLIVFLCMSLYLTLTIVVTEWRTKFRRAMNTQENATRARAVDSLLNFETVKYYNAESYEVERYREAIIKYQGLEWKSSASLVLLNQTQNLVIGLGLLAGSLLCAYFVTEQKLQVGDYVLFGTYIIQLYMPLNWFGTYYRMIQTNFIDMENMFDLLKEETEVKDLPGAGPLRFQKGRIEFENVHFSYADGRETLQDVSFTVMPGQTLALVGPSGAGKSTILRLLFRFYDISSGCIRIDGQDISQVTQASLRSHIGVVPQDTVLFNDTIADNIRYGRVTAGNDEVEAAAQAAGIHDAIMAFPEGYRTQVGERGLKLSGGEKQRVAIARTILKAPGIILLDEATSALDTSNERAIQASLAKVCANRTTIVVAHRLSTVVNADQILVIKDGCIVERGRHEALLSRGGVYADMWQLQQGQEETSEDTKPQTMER
# [15] = AML differentiation inducers, ER-HoxA9 marrow cells – cell-based, GFP/MAC1 double positive, flow cytometry, validation set, primary screen (AID 588685;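 active means differentiation response of at least 50%, scaled between solvent and reference control, from cells with both markers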;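 further: compound exposure lasts four days before antibody staining and flow analysis; 0% = DMSO wells and 100% = 5 µM fulvestrant positive control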); conditions: stronger effect = higher value, normalized: vehicle 0, fulvestrant 100
# [16] = green-channel fluorescence artefact in S. cerevisiae – s288c strain, artefact control for yeast TOR pathway GFP screen, dose response (AID 2757;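 active means fluorescence span over the dose series, or activity score, above about 33, limit read from the data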;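 further: thousands of bead-calibrated equivalent soluble fluorophore molecules from median cell fluorescence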); conditions: 520 nm autofluorescence, flow cytometry, 3 h, at 33 µM, stronger effect = higher value, zero means same as solvent-only cells
# [17] = measured here: daughter cell gate
# [18] = measured here: mother cell gate
# [19] = measured here: daughter cell gate response
# [20] = measured here: mother cell gate response
smiles,measurement,setting,value
CCCCC(=O)O[C@]1(C(=O)CO)CC[C@H]2[C@@H]3CCC4=CC(=O)CC[C@]4(C)[C@H]3[C@@H](O)C[C@@]21C,GFP response vs DMSO,[1],96.8% (inactive)
same,GFP response vs DMSO,[1]; [17],96.4%
same,GFP response vs DMSO,[1]; [18],99%
same,GFP response relative to DMSO,[2],101% (inactive)
same,GFP response relative to DMSO,[2]; [19],101%
same,GFP response relative to DMSO,[2]; [20],99.3%
same,GFP response vs DMSO,[3],105% (inactive)
same,"GFP response, % of DMSO",[4],99.3% (inactive)
same,"GFP response, % of DMSO",[5],101% (inactive)
same,"GFP response, % of DMSO",[5]; [17],101%
same,"GFP response, % of DMSO",[5]; [18],101%
same,double positive events,[6],62.4%
same,vesicle binding response,[6],271% (inactive)
same,inhibition,[7],4.42% (inactive)
same,superoxide response (% of plate),[8],83.1% (inactive)
same,aptamer binding inhibition,[9],2% (inactive)
same,inhibition,[10],-7.47% (inactive)
same,response,[11],-1.11% (inactive)
same,binding (% of control),[12],101% (inactive)
same,efflux inhibition (fraction of control),[13],0.1 (inactive)
same,inhibition,[14],9% (inactive)
same,differentiation response,[15],-6.66% (inactive)
Cc1cc(O)ccc1NC(=O)c1ccccc1,GFP response vs DMSO,[1],98.4% (inactive)
same,GFP response vs DMSO,[1]; [17],98.4%
same,GFP response vs DMSO,[1]; [18],95.6%
same,GFP response relative to DMSO,[2],96.7% (inactive)
same,GFP response relative to DMSO,[2]; [19],92.8%
same,GFP response vs DMSO,[3],102% (inactive)
same,"GFP response, % of DMSO",[4],102% (inactive)
same,"GFP response, % of DMSO",[5],98.3% (inactive)
Cc1[nH]c(-c2ccccn2)nc(=S)c1Cl,GFP response vs DMSO,[1],106% (inactive)
same,GFP response vs DMSO,[1]; [17],98.1%
same,GFP response vs DMSO,[1]; [18],95.8%
same,GFP response relative to DMSO,[2],303% (active)
same,GFP response relative to DMSO,[2]; [19],215%
same,GFP response relative to DMSO,[2]; [20],266%
same,GFP response vs DMSO,[3],118% (inactive)
same,"GFP response, % of DMSO",[5],107% (inactive)
same,"GFP response, % of DMSO",[5]; [17],115%
same,"GFP response, % of DMSO",[5]; [18],91.5%
Cc1[nH][nH]c(=O)c1C(c1ccc(-c2ccc(Cl)cc2)o1)c1c(C)[nH][nH]c1=O,GFP response vs DMSO,[1],101% (inactive)
same,GFP response vs DMSO,[1]; [17],102%
same,GFP response vs DMSO,[1]; [18],99.8%
same,GFP response relative to DMSO,[2],188% (active)
same,GFP response relative to DMSO,[2]; [19],179%
same,GFP response relative to DMSO,[2]; [20],179%
same,GFP response vs DMSO,[3],114% (inactive)
same,"GFP response, % of DMSO",[4],103% (inactive)
same,"GFP response, % of DMSO",[5],101% (inactive)
same,"GFP response, % of DMSO",[5]; [17],102%
same,"GFP response, % of DMSO",[5]; [18],95.6%
same,fluorescence change (kMESF span),[16],0.2 (inactive)
CCn1c(/C=C/c2ccc([N+](=O)[O-])o2)nc2ccccc2c1=O,GFP response vs DMSO,[1],144% (inactive)
same,GFP response vs DMSO,[1]; [17],143%
same,GFP response vs DMSO,[1]; [18],135%
same,GFP response relative to DMSO,[2],347% (active)
same,GFP response relative to DMSO,[2]; [19],336%
same,GFP response relative to DMSO,[2]; [20],334%
same,GFP response vs DMSO,[3],418% (active)
same,"GFP response, % of DMSO",[4],131% (inactive)
same,"GFP response, % of DMSO",[5],278% (active)
same,"GFP response, % of DMSO",[5]; [17],289%
same,"GFP response, % of DMSO",[5]; [18],251%
same,fluorescence change (kMESF span),[16],108 (active)
C[n+]1ccc(/C=C/c2c[nH]c3ccccc23)cc1,GFP response vs DMSO,[1],107% (inactive)
same,GFP response vs DMSO,[1]; [17],105%
same,GFP response vs DMSO,[1]; [18],107%
same,GFP response relative to DMSO,[2],143% (inactive)
same,GFP response relative to DMSO,[2]; [19],143%
same,GFP response relative to DMSO,[2]; [20],143%
same,GFP response vs DMSO,[3],187% (active)
same,"GFP response, % of DMSO",[4],107% (inactive)
same,"GFP response, % of DMSO",[5],145% (inactive)
same,"GFP response, % of DMSO",[5]; [17],142%
same,"GFP response, % of DMSO",[5]; [18],146%
same,fluorescence change (kMESF span),[16],5.54 (inactive)
COc1cccc(C(=O)Nc2ccccc2)c1,GFP response vs DMSO,[1],98.2% (inactive)
same,GFP response vs DMSO,[1]; [17],97.4%
same,GFP response vs DMSO,[1]; [18],96.7%
same,GFP response relative to DMSO,[2],106% (inactive)
same,GFP response relative to DMSO,[2]; [19],102%
same,GFP response relative to DMSO,[2]; [20],106%
same,GFP response vs DMSO,[3],105% (inactive)
same,"GFP response, % of DMSO",[4],95.2% (inactive)
same,"GFP response, % of DMSO",[5],94% (inactive)
same,"GFP response, % of DMSO",[5]; [17],93.6%
same,"GFP response, % of DMSO",[5]; [18],92.6%
O=C1c2ccsc2SCCN1Cc1ccc(Cl)cc1,GFP response vs DMSO,[1],93.6% (inactive)
same,GFP response vs DMSO,[1]; [17],86%
same,GFP response vs DMSO,[1]; [18],97%
same,GFP response relative to DMSO,[2],135% (inactive)
same,GFP response relative to DMSO,[2]; [19],128%
same,GFP response relative to DMSO,[2]; [20],144%
same,GFP response vs DMSO,[3],91.3% (inactive)
same,"GFP response, % of DMSO",[4],93.9% (inactive)
same,"GFP response, % of DMSO",[5],82.2% (inactive)
same,"GFP response, % of DMSO",[5]; [17],80.1%
same,"GFP response, % of DMSO",[5]; [18],82.6%
O=C(c1ccc2c(c1)OCO2)N1CCN(c2ccccc2)CC1,GFP response vs DMSO,[1],98.2% (inactive)
same,GFP response vs DMSO,[1]; [17],97.1%
same,GFP response vs DMSO,[1]; [18],94%
same,GFP response relative to DMSO,[2],96.7% (inactive)
same,GFP response relative to DMSO,[2]; [19],104%
same,GFP response vs DMSO,[3],98.3% (inactive)
same,"GFP response, % of DMSO",[4],98% (inactive)
same,"GFP response, % of DMSO",[5],99.7% (inactive)
Oc1ccc2ccccc2c1N=Nc1nccs1,GFP response vs DMSO,[1],101% (inactive)
same,GFP response vs DMSO,[1]; [17],98.1%
same,GFP response vs DMSO,[1]; [18],98%
same,GFP response relative to DMSO,[2],163% (active)
same,GFP response relative to DMSO,[2]; [19],151%
same,GFP response relative to DMSO,[2]; [20],165%
same,GFP response vs DMSO,[3],116% (inactive)
same,"GFP response, % of DMSO",[4],89.3% (inactive)
same,"GFP response, % of DMSO",[5],105% (inactive)
same,"GFP response, % of DMSO",[5]; [17],101%
same,"GFP response, % of DMSO",[5]; [18],102%
same,fluorescence change (kMESF span),[16],0.51 (inactive)
O=C1Oc2ccccc2C(=O)/C1=C/c1ccccc1O,GFP response vs DMSO,[1],91.3% (inactive)
same,GFP response vs DMSO,[1]; [17],89.3%
same,GFP response vs DMSO,[1]; [18],80.2%
same,GFP response relative to DMSO,[2],394% (active)
same,GFP response relative to DMSO,[2]; [19],246%
same,GFP response relative to DMSO,[2]; [20],373%
same,GFP response vs DMSO,[3],105% (inactive)
same,"GFP response, % of DMSO",[4],91% (inactive)
same,"GFP response, % of DMSO",[5],79.8% (inactive)
same,"GFP response, % of DMSO",[5]; [17],91.7%
same,"GFP response, % of DMSO",[5]; [18],67.7%
same,fluorescence change (kMESF span),[16],0.71 (inactive)
O=C(c1ccc(Cl)c([N+](=O)[O-])c1)N1CCN(c2ccccc2)CC1,GFP response vs DMSO,[1],99.4% (inactive)
same,GFP response vs DMSO,[1]; [17],101%
same,GFP response vs DMSO,[1]; [18],96.7%
same,GFP response relative to DMSO,[2],116% (inactive)
same,GFP response relative to DMSO,[2]; [19],114%
same,GFP response relative to DMSO,[2]; [20],111%
same,GFP response vs DMSO,[3],102% (inactive)
same,"GFP response, % of DMSO",[4],97.8% (inactive)
same,"GFP response, % of DMSO",[5],95.5% (inactive)
same,"GFP response, % of DMSO",[5]; [17],101%
same,"GFP response, % of DMSO",[5]; [18],92.6%
same,fluorescence change (kMESF span),[16],2.52 (inactive)
